Experimental data taken from PubChem BioAssay (NCI).
Compounds without any hit were thinned out: in the full panel of roughly 79,000, 15% have a hit. The source made the active and inactive calls. No stated cut-off is given here; in the data, active means growth inhibition above about 70%; inactive means the rest.

Tests used:
[1] = NCI Yeast Anticancer Drug Screen. Data for the rad52 strain (AID 147);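 further: 0% = growth of vehicle-treated control cultures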; conditions: S. cerevisiae rad52 mutant growth inhibition, hits give high values
Method in brief: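 Vehicle-treated cultures served as the reference for growth inhibition of compound-exposed yeast bearing a DNA repair mutation.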

[2] = NCI Yeast Anticancer Drug Screen. Data for the wt1 strain (AID 149);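 further: 0% = growth of vehicle-treated wt1 cultures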; conditions: S. cerevisiae wt1 strain (SPY 50644) growth inhibition, hits give high values
Method in brief: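 wt1 strain grown with compound or vehicle; inhibition taken from the growth difference.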

[3] = NCI Yeast Anticancer Drug Screen. Data for the rad50EPP+ strain (AID 151);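 further: 0% = growth of vehicle-treated control cultures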; conditions: S. cerevisiae rad50 mutant strain, hits give high values
Method in brief: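 In this screen, rad50EPP+ yeast were exposed to compounds. Growth inhibition was scored against vehicle-treated controls.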

[4] = NCI Yeast Anticancer Drug Screen. Data for the mgt1 strain (AID 153); conditions: S. cerevisiae mgt1 mutant growth inhibition, hits give high values
Method in brief: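 mgt1 strain exposed; growth vs vehicle control recorded as inhibition.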

[5] = NCI Yeast Anticancer Drug Screen. Data for the rad50 strain (AID 155);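 further: 0% = growth of vehicle-only cultures of the same strain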; conditions: S. cerevisiae rad50 strain growth inhibition, hits give high values
Method in brief: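 DNA repair mutant yeast, compound exposure, growth read-out; inhibition is taken relative to vehicle.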

[6] = NCI Yeast Anticancer Drug Screen. Data for the mec2-1 strain (AID 157); conditions: S. cerevisiae mec2-1 strain, hits give high values
Method in brief: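 Vehicle-treated cultures served as reference for growth inhibition of compound-exposed mec2-1 yeast.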

[7] = NCI Yeast Anticancer Drug Screen. Data for the rad14 strain (AID 159);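 further: 0% = growth of vehicle-treated control cultures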; conditions: S. cerevisiae rad14 strain growth inhibition, hits give high values
Method in brief: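 DNA repair-defective yeast, compound-exposed; % growth inhibition derived by comparison with vehicle-treated controls.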

[8] = NCI Yeast Anticancer Drug Screen. Data for the sgs1 mgt1 strain (AID 161);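 further: 0% = growth of cultures given vehicle only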; conditions: S. cerevisiae sgs1 mgt1 strain, hits give high values
Method in brief: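 Read-out: growth inhibition vs vehicle controls. Cells: mutant yeast strain deficient in DNA damage repair.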

[9] = NCI Yeast Anticancer Drug Screen. Data for the CLN2oe strain (AID 163);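 further: 0% = growth of vehicle-only control cultures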; conditions: S. cerevisiae CLN2oe strain, hits give high values
Method in brief: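 Inhibition relative to vehicle-treated yeast is reported. Cells: strain with genetic alteration in cell-cycle control, grown with compound.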

[10] = NCI Yeast Anticancer Drug Screen. Data for the bub3 strain (AID 167); conditions: S. cerevisiae bub3 mutant strain, hits give high values
Method in brief: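 In this screen, a yeast mutant lacking normal mitotic checkpoint function is challenged with compound. Relative growth versus vehicle gives the inhibition value.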

[11] = NCI Yeast Anticancer Drug Screen. Data for the wt2 strain (AID 169);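 further: 0% = growth of vehicle-treated yeast cultures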; conditions: S. cerevisiae wt2 strain growth inhibition, hits give high values
Method in brief: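 Inhibition of yeast growth was determined after compound treatment, normalised to controls receiving only vehicle.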

[12] = NCI Yeast Anticancer Drug Screen. Data for the mlh1 strain (AID 171);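 further: 0% = growth of vehicle-treated control cultures of the same strain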; conditions: S. cerevisiae mlh1 strain growth inhibition, hits give high values
Method in brief: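 Vehicle-normalised growth inhibition of a repair- or checkpoint-altered yeast strain following compound treatment.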

[13] = NCI Yeast Anticancer Drug Screen. Data for the sgs1 strain (AID 173);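 further: 0% = growth of vehicle-only control cultures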; conditions: S. cerevisiae sgs1 mutant, hits give high values
Method in brief: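 Screen format: yeast with repair or checkpoint alterations, compound exposure, growth read relative to vehicle.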

[14] = NCI Yeast Anticancer Drug Screen. Data for the mlh1 rad18 strain (AID 175); conditions: S. cerevisiae mlh1 rad18 strain growth inhibition, hits give high values
Method in brief: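 Vehicle-treated cultures served as the reference for growth inhibition in a yeast strain carrying DNA damage repair alterations exposed to each compound.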

[15] = NCI Yeast Anticancer Drug Screen. Data for the rad18 strain (AID 177); conditions: S. cerevisiae rad18 mutant growth inhibition, hits give high values
Method in brief: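 Test articles were incubated with altered yeast defective in DNA damage repair. Results are given as inhibition of growth versus vehicle.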

[16] = NCI Yeast Anticancer Drug Screen. Data for the cln2 rad14 strain (AID 165);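 further: 0% = growth equal to vehicle treated cultures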; conditions: S. cerevisiae cln2 rad14 strain, hits give high values
Method in brief: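 Each compound was tested on cln2 rad14 yeast. Inhibition of growth was calculated against vehicle-exposed controls.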

[17] = at 5.0 µM (retest, dose inferred, filed as 0.5)
[18] = at 50.0 µM (retest, dose inferred, filed as 5.0)

Measured: growth inhibition

N#CC(=C1C=CC(=NO)C=C1)c1ccccc1
inactive: [1]; at 1.2 µM 6% | [1]; at 3.7 µM 24% | [2]; at 1.2 µM 3% | [2]; at 3.7 µM 13% | [3]; at 1.2 µM 24% | [3]; at 3.7 µM 64% | [4]; at 1.2 µM 1% | [4]; at 3.7 µM 24% | [5]; at 1.2 µM 4% | [5]; at 3.7 µM 26% | [5]; [17] 30% | [6]; at 1.2 µM -3% | [6]; at 3.7 µM 14% | [6]; [17] 19% | [7]; at 1.2 µM 5% | [7]; at 3.7 µM 24% | [8]; [17] 35% | [9]; at 1.2 µM 2% | [9]; at 3.7 µM 10% | [10]; at 1.2 µM -21% | [10]; at 3.7 µM -19% | [10]; [17] 35% | [11]; at 1.2 µM 4% | [11]; at 3.7 µM 41% | [12]; at 1.2 µM 3% | [12]; at 3.7 µM 15% | [13]; at 1.2 µM 9% | [13]; at 3.7 µM 50% | [14]; [17] 64% | [15]; at 1.2 µM 12% | [15]; at 3.7 µM 43%
active: [1]; at 11.0 µM 98% | [1]; at 33.0 µM 99% | [1]; at 100.0 µM 99% | [2]; at 11.0 µM 99% | [2]; at 33.0 µM 99% | [2]; at 100.0 µM 99% | [3]; at 11.0 µM 96% | [3]; at 33.0 µM 99% | [3]; at 100.0 µM 98% | [4]; at 11.0 µM 99% | [4]; at 33.0 µM 99% | [4]; at 100.0 µM 99% | [5]; at 11.0 µM 98% | [5]; at 33.0 µM 99% | [5]; [18] 99% | [5]; at 50.0 µM 99.3% | [5]; at 100.0 µM 99% | [6]; at 11.0 µM 99% | [6]; at 33.0 µM 99% | [6]; [18] 99% | [6]; at 50.0 µM 99.5% | [6]; at 100.0 µM 99% | [7]; at 11.0 µM 98% | [7]; at 33.0 µM 99% | [7]; at 100.0 µM 99% | [8]; [18] 99% | [8]; at 50.0 µM 99.4% | [9]; at 11.0 µM 97% | [9]; at 33.0 µM 99% | [9]; at 100.0 µM 99% | [10]; at 11.0 µM 94% | [10]; at 33.0 µM 97% | [10]; [18] 99% | [10]; at 50.0 µM 99.3% | [10]; at 100.0 µM 99% | [11]; at 11.0 µM 99% | [11]; at 33.0 µM 99% | [11]; at 100.0 µM 99% | [12]; at 11.0 µM 99% | [12]; at 33.0 µM 99% | [12]; at 100.0 µM 99% | [13]; at 11.0 µM 99% | [13]; at 33.0 µM 99% | [13]; at 100.0 µM 99% | [14]; [18] 99% | [14]; at 50.0 µM 99.4% | [15]; at 11.0 µM 99% | [15]; at 33.0 µM 99% | [15]; at 100.0 µM 99%

O=C1C(Cl)=C(Cl)C(Cl)(Cl)C(Cl)C1(Cl)Cl (stereo not drawn)
inactive: [1]; at 1.2 µM 14% | [1]; at 3.7 µM 27% | [2]; at 1.2 µM 2% | [2]; at 3.7 µM 5% | [2]; at 11.0 µM 21% | [3]; at 1.2 µM 20% | [3]; at 3.7 µM 34% | [3]; at 11.0 µM 58% | [4]; at 1.2 µM 5% | [4]; at 3.7 µM 25% | [4]; at 11.0 µM 45% | [5]; at 1.2 µM 16% | [5]; at 3.7 µM 26% | [5]; [17] 21% | [5]; at 11.0 µM 58% | [6]; at 1.2 µM 8% | [6]; at 3.7 µM 29% | [6]; [17] 22% | [6]; at 11.0 µM 49% | [7]; at 1.2 µM 17% | [7]; at 3.7 µM 25% | [7]; at 11.0 µM 44% | [8]; [17] 30% | [9]; at 1.2 µM 15% | [9]; at 3.7 µM 38% | [9]; at 11.0 µM 54% | [16]; [17] 9% | [10]; at 1.2 µM 11% | [10]; at 3.7 µM 28% | [10]; [17] 5% | [10]; at 11.0 µM 59% | [11]; at 1.2 µM -14% | [11]; at 3.7 µM -6% | [11]; at 11.0 µM 54% | [12]; at 1.2 µM 12% | [12]; at 3.7 µM 26% | [12]; at 11.0 µM 66% | [13]; at 1.2 µM -7% | [13]; at 3.7 µM 36% | [14]; [17] 26% | [15]; at 1.2 µM 40%
active: [1]; at 11.0 µM 71% | [1]; at 33.0 µM 99% | [1]; at 100.0 µM 99% | [2]; at 33.0 µM 94% | [2]; at 100.0 µM 99% | [3]; at 33.0 µM 90% | [3]; at 100.0 µM 99% | [4]; at 33.0 µM 99% | [4]; at 100.0 µM 99% | [5]; at 33.0 µM 99% | [5]; [18] 98% | [5]; at 50.0 µM 99.3% | [5]; at 100.0 µM 99% | [6]; at 33.0 µM 99% | [6]; [18] 99% | [6]; at 50.0 µM 99.5% | [6]; at 100.0 µM 99% | [7]; at 33.0 µM 99% | [7]; at 100.0 µM 99% | [8]; [18] 99% | [8]; at 50.0 µM 99.6% | [9]; at 33.0 µM 99% | [9]; at 100.0 µM 99% | [16]; [18] 96% | [16]; at 50.0 µM 96.8% | [10]; at 33.0 µM 99% | [10]; [18] 98% | [10]; at 50.0 µM 99.5% | [10]; at 100.0 µM 97% | [11]; at 33.0 µM 100% | [11]; at 100.0 µM 99% | [12]; at 33.0 µM 99% | [12]; at 100.0 µM 99% | [13]; at 11.0 µM 81% | [13]; at 33.0 µM 100% | [13]; at 100.0 µM 99% | [14]; [18] 99% | [14]; at 50.0 µM 99.4% | [15]; at 3.7 µM 73% | [15]; at 11.0 µM 90% | [15]; at 33.0 µM 99% | [15]; at 100.0 µM 99%
